Where a name gives a salt, the structure may show the parent alone.
What was measured:
Assay in all cases: thermal shift delta Tm vs DMSO control; higher = stronger stabilization (binding)
Details in all cases: 12.5 µM; protein concentration 2 µM
LOC_OS01G57100-cb003 = system: LOC_OS01G57100-cb003
Procedure, shortened: (§1)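 Rice kinase domain constructs were expressed in E. coli, purified, and tested by differential scanning fluorimetry with compound added in DMSO. Each well of a 96-well plate held 19.5 μl of 2 μM kinase in 100 mM potassium phosphate pH 7.5, 150 mM NaCl, 10% glycerol and 5 × SYPRO Orange, and fluorescence was read from 25°C to 95°C at 0.05°C/s. The melting temperature shift is the mean of triplicates, taken against protein with DMSO alone after Boltzmann fitting.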

LOC_OS01G60330-cb001 = system: LOC_OS01G60330-cb001
Procedure, shortened: as §1

LOC_OS01G60700-cb002 = system: LOC_OS01G60700-cb002
Procedure, shortened: as §1

LOC_OS01G63280-cb003 = system: LOC_OS01G63280-cb003
Procedure, shortened: as §1

LOC_OS01G67340-cb003 = system: LOC_OS01G67340-cb003
Procedure, shortened: as §1

LOC_OS01G70970-cb002 = system: LOC_OS01G70970-cb002
Procedure, shortened: as §1

LOC_OS02G07810-cb001 = system: LOC_OS02G07810-cb001
Procedure, shortened: as §1

LOC_OS02G08530-cb003 = system: LOC_OS02G08530-cb003
Procedure, shortened: as §1

LOC_OS02G14120-cb001 = system: LOC_OS02G14120-cb001
Procedure, shortened: as §1

LOC_OS02G17970-cb001 = system: LOC_OS02G17970-cb001
Procedure, shortened: as §1

Row | Structure (SMILES) | thermal shift delta Tm (LOC_OS01G57100-cb003) [°C] | thermal shift delta Tm (LOC_OS01G60330-cb001) [°C] | thermal shift delta Tm (LOC_OS01G60700-cb002) [°C] | thermal shift delta Tm (LOC_OS01G63280-cb003) [°C] | thermal shift delta Tm (LOC_OS01G67340-cb003) [°C] | thermal shift delta Tm (LOC_OS01G70970-cb002) [°C] | thermal shift delta Tm (LOC_OS02G07810-cb001) [°C] | thermal shift delta Tm (LOC_OS02G08530-cb003) [°C] | thermal shift delta Tm (LOC_OS02G14120-cb001) [°C] | thermal shift delta Tm (LOC_OS02G17970-cb001) [°C]
1 | N#Cc1c(NC(=O)c2cccc3ccccc23)sc2c1CCCC2 [JNK Inhibitor IX] | 1.35 | 1.18 | 0.63 | -0.18 | 0.34 | 0 | 0.12 | 0.47 | -0.31 | 0.76
2 | CC(C)n1nc(-c2cc3cc(O)ccc3[nH]2)c2c(N)ncnc21 [Torkinib (PP242)] | 0.56 | 1.53 | 1.1 | 3.14 | 1.04 | 0.66 | 0.64 | 0.63 | 0.74 | 0.57
3 | CN1CCN(c2ccc(OC(F)(F)F)c(Nc3ncc4c(n3)-c3c(c(C(N)=O)nn3CCO)CC4)c2)CC1 | 1.21 | 0.44 | 0.52 | 0.63 | 0.36 | 0.12 | 0.04 | 1.25 | 1.17 | 0.51
4 | Clc1ccc(Nc2nnc(Cc3ccncc3)c3ccccc23)cc1 [Vatalanib (PTK787) 2HCl] | 1.4 | 1.02 | 5.09 | 2.03 | -0.72 | 0.27 | 0.26 | 0.34 | -0.4 | 0.47
5 | COc1cc2ncnc(Nc3ccc(Oc4ccccc4)cc3C)c2cc1OC | 1.05 | 0.33 | 0.09 | 0.54 | 0.17 | 0.47 | -1.03 | 0.5 | 3.14 | 0.03
6 | Cn1c(Nc2ccc(C(F)(F)F)cc2)nc2cc(Oc3ccnc(-c4ncc(C(F)(F)F)[nH]4)c3)ccc21 | 4.82 | 16.6 | 0.58 | 24.5 | 1.4 | 1.63 | 3.92 | 0.26 | 0.77 | 2.38
7 | COc1ccc(-c2ccc3ncc4c(c3c2)n(-c2ccc(N3CCNCC3)c(C(F)(F)F)c2)c(=O)n4C)cn1 | 1.82 | 0.66 | 0.68 | 0.17 | 1.43 | 0.41 | 1.67 | 2.04 | 8.11 | 0.58
8 | N#Cc1ccc2ncnc(NCCc3ccccc3)c2c1 [Senexin A] | -0.12 | 0.74 | -0.36 | 0.25 | 0.38 | 0.3 | -0.71 | 2.47 | 2.47 | 0.28
9 | Cn1cnc(N)c2ncnc1-2 [3-Methyladenine (3-MA)] | 1.89 | 1.27 | 0.77 | 0.22 | -0.29 | 0.22 | 0.96 | 1.08 | 0.61 | 0.34
10 | Cc1csc(-c2nnc(Nc3ccc(Oc4ncccc4-c4ccnc(N)n4)cc3)c3ccccc23)c1 | 2.43 | -0.58 | 0.56 | 14 | 0.96 | 0.74 | 1.36 | 4.38 | 3.75 | 1.17
11 | Cc1cc(F)c(Nc2ncnc3cc(OCc4ccccc4)ccc23)cc1O | 1.8 | 0.94 | 2.58 | 1.25 | 0.41 | 0.6 | 1.36 | 1.46 | 0.86 | 1.59
12 | Nc1ncnc2c1c(-c1cnc3[nH]ccc3c1)nn2C1CCCC1 | 1.79 | 1.57 | 1.17 | 4.61 | 1.58 | 0.76 | 1.3 | 2.67 | 2.04 | 0.76
13 | O=C(Cc1ccc(-c2ccc(OCCN3CCOCC3)cc2)cn1)NCc1ccccc1 | 1.17 | 0.12 | 1.18 | 0.26 | 0.62 | 0.16 | 0.92 | 0.7 | 0.08 | 1.17
14 | O=c1c(-c2ccc(O)cc2)coc2cc(O)cc(O)c12 [Genistein] | -0.59 | 0.72 | 1.28 | 0.16 | -0.02 | 0.33 | 0.97 | 1.28 | -1.28 | 1.58
15 | C[C@H]1CNCCCN1S(=O)(=O)c1cccc2cncc(F)c12 [Ripasudil (K-115) hydrochloride dihydrate] | 0.7 | 1.17 | 1.6 | 0.79 | 0.45 | 0.28 | 1.1 | 0.65 | 1.57 | 1.75
16 | C[C@H](NC(=O)c1c(N)nn2cccnc12)c1cc2cccc(C#Cc3cnn(C)c3)c2c(=O)n1-c1ccccc1 | 1.25 | 0.23 | -0.49 | 0 | 0.21 | 0.36 | -0.71 | 0.78 | 0.56 | 0.54
17 | Cc1c[nH]c2nc(Nc3ccc(N4CCN(C)CC4)c(F)c3)nc(-c3cccc(CC#N)c3)c12 | 5.04 | 11.8 | 1.98 | 3.25 | 11.9 | 8.75 | 1.04 | 6.49 | 15.2 | 1.24
18 | c1ccc(-c2[nH]ncc2-c2ccnc3ccccc23)nc1 | 0.37 | -0.07 | 0.62 | -0.05 | 0.51 | -0.04 | 0.95 | 0.29 | 2.26 | 0.56
19 | CCNc1nc(Nc2cc(F)c(C(=O)N3CCOCC3)cc2OC)ncc1C(F)(F)F | 0.61 | 1.21 | 0.71 | 0.15 | 0.32 | 0.73 | -0.04 | 1.3 | 0.5 | 0.54
20 | CCOc1cc(C(=O)N2CCC(N3CCN(C)CC3)CC2)ccc1Nc1ncc2c(n1)N(C1CCCC1)c1ccccc1C(=O)N2C | 1.18 | 1.19 | 0.58 | -0.25 | 0.42 | 0.05 | 0.06 | 0.54 | -0.51 | -0.43

Row | Structure (SMILES) | thermal shift delta Tm (LOC_OS01G57100-cb003) [°C] | thermal shift delta Tm (LOC_OS01G60330-cb001) [°C] | thermal shift delta Tm (LOC_OS01G60700-cb002) [°C] | thermal shift delta Tm (LOC_OS01G63280-cb003) [°C] | thermal shift delta Tm (LOC_OS01G67340-cb003) [°C] | thermal shift delta Tm (LOC_OS01G70970-cb002) [°C] | thermal shift delta Tm (LOC_OS02G07810-cb001) [°C] | thermal shift delta Tm (LOC_OS02G08530-cb003) [°C] | thermal shift delta Tm (LOC_OS02G14120-cb001) [°C] | thermal shift delta Tm (LOC_OS02G17970-cb001) [°C]
21 | O=c1cc(N2CCOCC2)oc2c1ccc1ccccc12 | -0.21 | -0.04 | 0.19 | 0.17 | 0.3 | -0.28 | 0.45 | 0.22 | 1.47 | 0.01
22 | N#C/C(=C(/N)Sc1ccc(N)cc1)c1ccccc1C(F)(F)F | 0.82 | 0.59 | 0.64 | -0.09 | -0.57 | 0.23 | 0.12 | 0.32 | -0.1 | 0.43
23 | CO[C@H]1C[C@@H]2CC[C@@H](C)[C@@](O)(O2)C(=O)C(=O)N2CCCC[C@H]2C(=O)O[C@H]([C@H](C)C[C@@H]2CC[C@@H](OC(=O)C(C)(CO)CO)[C@H](OC)C2)CC(=O)[C@H](C)/C=C(\C)[C@@H](O)[C@@H](OC)C(=O)[C@H](C)C[C@H](C)/C=C/C=C/C=C/1C | 1.06 | 1.91 | 0.66 | 0.23 | -0.48 | 0.3 | 0.33 | 0.57 | 0.93 | 0.36
24 | O=C1NC(=O)/C(=C/c2ccc3c(c2)OC(F)(F)O3)S1 | 2.63 | 0.63 | 1.33 | 0.41 | 0.47 | 0.52 | 1.34 | 0.96 | -0.18 | 0.93
25 | CCN1CCN(Cc2ccc(-c3cc4c(N[C@H](C)c5ccccc5)ncnc4[nH]3)cc2)CC1 | 0.7 | 1.5 | 0.28 | 0.52 | -0.08 | 0.5 | 1.12 | 0.67 | 3.81 | 0.8
26 | COc1cc(C(=O)N2CCC(N3CCN(C)CC3)CC2)ccc1Nc1ncc2c(n1)N(C)c1ccccc1C(=O)N2C | 0.21 | 0.56 | 0.5 | -0.2 | 0.17 | 0.15 | 0.46 | 1.92 | 1.72 | 0.35
27 | O=c1cc(N2CCOCC2)oc2c(-c3ccccc3)cccc12 | 0.48 | 1.07 | 1.31 | 0.43 | -0.28 | 0.36 | 1.28 | 0.91 | 0.08 | 0.84
28 | Nc1[nH]nc2nnc(-c3c(-c4ccccc4)nn4ccccc34)cc12 | 1.13 | 1.24 | 0.92 | 0.4 | 0.72 | 0.68 | -0.25 | 2.11 | 0.36 | 0.87
29 | C1=N/C2=N/c3ccc(OCCN4CCCC4)c(c3)COC/C=C/COCc3cccc(c3)C(=C1)N2 [Pacritinib (SB1518)] | 1.85 | 6.01 | 0.7 | 2.88 | 1.79 | 2.62 | 0.11 | 4.85 | 11.4 | 0.42
30 | CN(C)C[C@@H]1CCn2cc(c3ccccc32)C2=C(C(=O)NC2=O)c2cn(c3ccccc23)CCO1 | 2.1 | 0.51 | 2.42 | 0.43 | 0.03 | 0.53 | 0.54 | 1.19 | 2.29 | 1.69
31 | CC#CC(=O)Nc1ccc2ncnc(Nc3cccc(Br)c3)c2c1 | -0.79 | 0.53 | 1.56 | 0.9 | 1.06 | 0.37 | 0.86 | 1.43 | 2.95 | 1.1
32 | CC(C)c1cnn2c(NCc3ccccc3-n3cccn3)nc(OC3CCCNC3)nc12 (stereo not given) | 0.42 | 1.35 | 1.26 | 0.47 | 0.65 | 0.27 | 0.85 | 0.74 | -0.11 | 2.44
33 | NC[C@@](O)(c1ccc(Cl)cc1)c1ccc(-c2cn[nH]c2)cc1 | 2.29 | 1.43 | 1.37 | 0.56 | 0.77 | 0.29 | 0.52 | 0.75 | 1.05 | 0.63
34 | Cc1cc(Nc2cc(Cl)nc(Oc3ccc([N+](=O)[O-])cc3)n2)n[nH]1 [Autophinib] | 1.52 | 0.66 | -0.44 | 0.94 | 0.51 | 1.07 | -0.12 | 0.84 | 0.42 | 0.46
35 | COc1ncc(-c2ccc3nccc(-c4ccnnc4)c3c2)cc1NS(=O)(=O)c1ccc(F)cc1F | 2.01 | 0.36 | 1.17 | 0.66 | 1.24 | 0.34 | 1.43 | 0.74 | 0.78 | 1.75
36 | Nc1ccc(-c2ccc3ncc4ccc(=O)n(-c5cccc(C(F)(F)F)c5)c4c3c2)cn1 [Torin 2] | 0.64 | 1.09 | 1.01 | 0.11 | 0.33 | 0.87 | 0.19 | 1.53 | 1.62 | 1.12
37 | CCC[C@H](NC(=O)/C(C#N)=C/c1cccc(Br)n1)c1ccccc1 [Degrasyn (WP1130)] | 5.82 | 0.61 | 1.12 | -5.45 | -3.27 | 0.17 | 0.68 | -0.39 | -1.56 | 4.33
38 | CCCCCCCCCCCCc1ccc(S(=O)(=O)Nc2nncs2)cc1 | 2.08 | 0.81 | 0.86 | 0.54 | -1.07 | 0.27 | 1.33 | 0.91 | -0.22 | 0.86
39 | COc1cc(N2CCN(C)CC2)ccc1Nc1nccc(-c2cn(C)c3cnccc23)n1 | 1.48 | 2 | 1.01 | 0.34 | 0.37 | 0.31 | 0.46 | 3.48 | 5.04 | 0.61
40 | COc1cc2c(Nc3ccc(NC(=O)c4ccccc4)cc3)ncnc2cc1OCCCN1CCOCC1 | 0.97 | 1.05 | 0.6 | 1.19 | 0.4 | 1.66 | 1.37 | 0.66 | 0.79 | 0.45

From the supplement of paper PMC9694430
